Screens deposited in PubChem BioAssay by National Center for Advancing Translational Sciences (NCATS).
An excerpt weighted towards active compounds, which were near 12% of everything screened.
BAZ2B inh: inhibitors of human BAZ2B bromodomain; Q9UIF8; AlphaScreen BAZ2B-H3K14Ac peptide displacement; hit rate 4.4% among 360,000; Potency, µM (highest dose often 114 µM), without a hit: top-dose activity change, negative = inhibition, most hits filed as inhibitors; further: on the % scale 0 is the no-effect control and ±100 the full control effect; nearly all actives have a fitted effect of over 60% in size
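AlphaScreen luminescence quantifies BAZ2B engagement of H3K14Ac peptide; the protein and biotinylated peptide are both at 50 nM final, buffer PBS pH 7.4 with 0.01% Tween-20, all steps at room temperature.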
L3MBTL1 block: blocks human L3MBTL1 | AlphaScreen L3MBTL1–H3K9me1 peptide binding | Q9Y468 | AID 485360 | Potency, µM (highest dose often 57.1 µM), for inactives: top-dose activity, negative = inhibition, hits mostly inhibitors | hit rate 0.66% among 230,000; further: on the % scale 0 is the no-effect control and ±100 the full control effect; nearly all actives have a fitted effect of over 60% in size
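Read-out is AlphaScreen signal from streptavidin donor and nickel chelate acceptor beads (10 ug/mL final each) bridging L3MBTL1 (50 nM) and biotinylated K9-monomethylated H3(1-15) peptide (75 nM), after 30 min compound exposure at room temperature.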
HP1b binding inh: HP1-beta chromodomain-methylated histone interaction inhibition; AlphaScreen HP1-beta / biotin-H3K9me3 peptide binding; Potency, µM (doses to about 114 µM), for the others: top-dose activity change, negative = inhibition, most hits filed as inhibitors; hit rate 0.56% among 390,000; AID 540317; further: nearly all actives have a fitted effect of over 70% in size
Target sequence (P83916 whole entry, looked up): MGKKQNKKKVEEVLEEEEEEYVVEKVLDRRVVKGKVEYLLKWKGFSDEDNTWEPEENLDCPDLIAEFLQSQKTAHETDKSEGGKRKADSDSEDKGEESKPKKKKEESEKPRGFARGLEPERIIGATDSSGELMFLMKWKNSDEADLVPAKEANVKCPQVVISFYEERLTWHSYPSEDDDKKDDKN
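AlphaScreen: HP1-beta (50 nM) preformed 30 min with biotin-H3(1-18)K9me3 peptide (50 nM) in PBS pH 7.4, 0.01% Tween-20. Compound added for 30 min at RT, then streptavidin donor/nickel chelate acceptor beads (10 ug/mL) for 30 min.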
G9a block: blocks human histone lysine methyltransferase G9a; AID 504332; Q96KQ7; G9a H3K9 monomethylation, AlphaScreen, 2 h; Potency, µM (titrated, usually from 102 µM), for inactives: at the top dose activity, negative = inhibition, hits mostly inhibitors; hit rate 8.8% among 350,000; further: on the % scale 0 is the no-effect control and ±100 the full control effect; nearly all actives have a fitted effect of over 75% in size
Target sequence (Q96KQ7 913-1193 limits assumed): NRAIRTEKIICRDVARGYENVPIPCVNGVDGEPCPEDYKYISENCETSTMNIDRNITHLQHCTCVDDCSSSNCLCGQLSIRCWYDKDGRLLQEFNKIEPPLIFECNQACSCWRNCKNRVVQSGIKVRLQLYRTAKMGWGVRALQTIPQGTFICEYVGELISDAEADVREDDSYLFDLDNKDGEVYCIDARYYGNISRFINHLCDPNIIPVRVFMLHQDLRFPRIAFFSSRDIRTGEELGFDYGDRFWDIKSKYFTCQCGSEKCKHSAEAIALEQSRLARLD
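Compounds were preincubated with 20 nM G9a for 15 min, after which biotinylated H3K9 peptide (500 nM) and SAM (20 uM) started a 2 h room-temperature reaction. Monomethylated product was quantified by antibody-based AlphaScreen chemiluminescence.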
JMJD2A Tudor inh: inhibitors of human JMJD2A Tudor domain. O75164. AlphaScreen JMJD2A-Tudor / H3K4me3 peptide binding. Potency, µM (titrated, usually from 114 µM), inactives show top-dose activity change, negative = inhibition, most hits filed as inhibitors. hit rate 4.4% among 390,000; further: on the % scale 0 is the no-effect control and ±100 the full control effect; nearly all actives have a fitted effect of over 50% in size
Sfp PPTase inh: blocks B. subtilis Sfp PPTase activity | hit rate 3.5% among 310,000 | Q9F4F7 | Biochemical Sfp PPTase activity, qHTS | Potency, µM, for the others: largest response in the series, negative = inhibition, actives largely listed as inhibitors;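 further: the enzyme is Sfp with the accession as filed and its product quenches rhodamine fluorescence; 0% = enzyme reaction without inhibitor and -100% = no enzyme wells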
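Step 1, compound plus 15 nM Sfp-PPTase, 15 min, room temperature. Step 2, add rhodamine-CoA (5 uM) and BHQ-2-YbbR (12.5 uM). Step 3, read 525/598 nm fluorescence at 0 and 30 min.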
The depositor's hits bear a star; [ ] = another dose, or the depositor's remark. The call rests on the fitted dose curve; in most records, active means well fitted curve in the direction sought with a large enough effect; inconclusive means small, poorly fitted or top-dose-only effect, or another doubt; inactive means no such curve, though single readings can be large; an effect the other way counts as inactive or inconclusive. Potency means the concentration at half of the fitted maximal effect.

What do the screens show for `CC(C)(C)OC(=O)N/N=C/c1cc(N=Nc2ccccc2)ccc1O`?
BAZ2B inh: inconclusive; L3MBTL1 block: -3.8%; HP1b binding inh: -24.5%; G9a block: 16.9%[59 µM]; JMJD2A Tudor inh: inconclusive; Sfp PPTase inh: 21.0%

What do the screens show for `CC(C(=O)NC1C=CS(=O)(=O)C1)N1C(=O)/C(=C/c2cccc(Cl)c2)SC1=S` (centres undefined)?
BAZ2B inh: inconclusive; HP1b binding inh: -22.0%; G9a block: 25.1µM*; JMJD2A Tudor inh: inconclusive; Sfp PPTase inh: -7.5%

How did COc1ccc(NCc2cc3cc4c(cc3n(CC(=O)Nc3ccc(C)c(C)c3)c2=O)OCO4)cc1 do in these assays?
BAZ2B inh: -28.7%; HP1b binding inh: 3.2%; G9a block: inconclusive; JMJD2A Tudor inh: -30.0%

Results for CCOc1ccccc1NC(=O)Cn1c(=O)n(Cc2ccco2)c(=O)c2ccc(C(=O)NC3CCCC3)cc21 ?
HP1b binding inh: 14.9%; G9a block: -24.4%[59 µM]; JMJD2A Tudor inh: -10.7%

How did Cc1cccc(NC(=S)NCC2CCCO2)c1 (centres undefined) do in these assays?
BAZ2B inh: -1.9%; HP1b binding inh: 42.1%; G9a block: 50.1µM*; JMJD2A Tudor inh: -4.8%[11.4 µM]; Sfp PPTase inh: 6.1%

Results for CCc1ccc(C(=O)COC(=O)C(Cc2c[nH]c3ccccc23)NC(=O)c2ccc(Br)cc2)cc1 (centres undefined) ?
BAZ2B inh: 14.3%; HP1b binding inh: 39.9%; G9a block: 20.2%[59 µM]; JMJD2A Tudor inh: -26.1%

What do the screens show for `O=C(NCc1ccco1)/C(=C/c1ccco1)NC(=O)c1ccco1`?
BAZ2B inh: -0.1%; HP1b binding inh: 12.7%; G9a block: 39.8µM*; JMJD2A Tudor inh: -12.5%; Sfp PPTase inh: -28.5%

Results for CC(=O)Nc1ccc(NC(=O)CSc2nccn2Cc2ccc3c(c2)OCO3)cc1 ?
BAZ2B inh: -16.5%; HP1b binding inh: 18.1%[57 µM]; G9a block: 6.9%[59 µM]; JMJD2A Tudor inh: -16.8%

Results for O=C(OCC#CCSc1nnc(-c2cccc3ccccc23)o1)C1CC1 ?
JMJD2A Tudor inh: 71.4%

How did COc1ccccc1N1CCN(C(=O)Cn2c(=O)nc(-c3ccccc3)c3cc(Cl)ccc32)CC1 do in these assays?
BAZ2B inh: -10.9%; HP1b binding inh: 9.5%; G9a block: 4.6%[59 µM]; JMJD2A Tudor inh: -12.6%

How did Cc1sc2ncn(CC(=O)Nc3ccc(F)cc3Cl)c(=O)c2c1S(=O)(=O)N1CCN(c2ncccn2)CC1 do in these assays?
BAZ2B inh: 2.8%; HP1b binding inh: 36.2%; G9a block: -3.3%[59 µM]; JMJD2A Tudor inh: 8.2%

What do the screens show for `Cc1c(CCC(=O)O)c(=O)oc2c(C)c3occ(-c4ccc(Cl)cc4)c3cc12`?
BAZ2B inh: 56.2µM*; HP1b binding inh: inconclusive; G9a block: inconclusive; JMJD2A Tudor inh: inconclusive; Sfp PPTase inh: -29.5%

Results for CC(=O)N1CCN(c2ccc(Oc3ccc([N+](=O)[O-])c(C(F)(F)F)c3)cc2)CC1 ?
BAZ2B inh: inconclusive; HP1b binding inh: -36.3%; G9a block: 50.1µM*; JMJD2A Tudor inh: inconclusive; Sfp PPTase inh: -11.0%

How did NNC(=O)c1nnsc1-c1csnn1 do in these assays?
HP1b binding inh: 22.5%; JMJD2A Tudor inh: 79.4µM*

Results for COC(=O)c1ccccc1C(=O)N1CCCC(CCC(=O)NCc2ccc(F)c(F)c2)C1 (centres undefined) ?
BAZ2B inh: -26.4%; L3MBTL1 block: -2.8%; HP1b binding inh: 48.8%; G9a block: 5.62µM*; JMJD2A Tudor inh: -3.5%; Sfp PPTase inh: -11.2%
